Tests used:
Settings in all cases: concentration: 1 μM, replicates: in singlicate; n = 1
[1] = test system: PRKD3
[2] = test system: PRKG1
[3] = test system: PRKG2
[4] = test system: T1, PRKR
T1 construct: gene EIF2AK2

[5] = test system: PRKX
[6] = test system: PRP4
[7] = test system: T2, PYK2
T2 construct: gene PTK2B

[8] = test system: QSK
[9] = test system: RAF1
[10] = test system: RET
[11] = test system: RIOK1
[12] = test system: RIOK2
[13] = test system: RIOK3
[14] = test system: RIPK1
[15] = test system: RIPK2
[16] = test system: RIPK4
[17] = test system: RIPK5
[18] = test system: ROCK1
[19] = test system: ROCK2
[20] = test system: ROS1
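Note: KINOMEscan kinase panel screen.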

| Compound | %Inh [1] [%] | %Inh [2] [%] | %Inh [3] [%] | %Inh [4] [%] | %Inh [5] [%] | %Inh [6] [%] | %Inh [7] [%] | %Inh [8] [%] | %Inh [9] [%] | %Inh [10] [%] | %Inh [11] [%] | %Inh [12] [%] | %Inh [13] [%] | %Inh [14] [%] | %Inh [15] [%] | %Inh [16] [%] | %Inh [17] [%] | %Inh [18] [%] | %Inh [19] [%] | %Inh [20] [%] |
| --- | --- | --- | --- | --- | --- | --- | --- | --- | --- | --- | --- | --- | --- | --- | --- | --- | --- | --- | --- | --- |
| FC(F)(F)c1ccc(/C=C/c2cncnc2Nc2ccc3[nH]c(Cc4ccccc4)nc3c2)cc1 [GW709199] | 0 | 0 | 6 | 2 | 0 | 0 | 30 | 0 | 46 | 8 | 33 | 0 | 2 | 11 | 11 | 0 | 0 | 0 | 0 | 0 |
| O=c1[nH]cc(-c2ccc(N3CCOCC3)cc2)c2sc(-c3cn[nH]c3)cc12 [GSK2276055] | 4 | 0 | 10 | 34 | 10 | 0 | 0 | 11 | 0 | 3 | 37 | 76 | 25 | 18 | 0 | 12 | 10 | 0 | 0 | 0 |
| COc1ccc(CNC(=O)NC2CCN(c3ccnc(Nc4ccc(F)cc4)n3)CC2)cc1 [GSK1379788] | 0 | 0 | 0 | 0 | 5 | 46 | 0 | 0 | 7 | 0 | 28 | 0 | 0 | 0 | 0 | 12 | 0 | 12 | 31 | 26 |
| c1ccc(-c2cnc3nccnn23)cc1 [AH20685] | 0 | 14 | 0 | 0 | 6 | 6 | 0 | 0 | 7 | 0 | 0 | 0 | 0 | 0 | 0 | 0 | 0 | 0 | 0 | 0 |
| Nc1n[nH]c2cnc(-c3ccccc3)cc12 [SB-642124] | 0 | 0 | 0 | 0 | 19 | 18 | 5 | 0 | 11 | 0 | 31 | 20 | 100 | 30 | 29 | 25 | 0 | 40 | 18 | 0 |
| c1ccc(Oc2ccc(Nc3ccnc4cc(-c5ccc(CNCCN6CCOCC6)o5)ccc34)cc2)nc1 [GW567145] | 23 | 1 | 2 | 0 | 0 | 36 | 0 | 17 | 2 | 5 | 0 | 0 | 0 | 0 | 93.5 | 0 | 1 | 4 | 40 | 0 |
| Cn1cc(-c2ccc3c(c2)CCN3C(=O)Cc2cccc(Cl)c2)c2c(N)ncnc21 [GSK2606590] | 9 | 14 | 0 | 14 | 21 | 2 | 4 | 23 | 1 | 27 | 6 | 19 | 12 | 100 | 15 | 0 | 58 | 0 | 40 | 31 |
| c1ccc(-c2n[nH]cc2Nc2ccnc3ccccc23)nc1 [GW694077] | 100 | 5 | 0 | 16 | 0 | 89 | 0 | 0 | 7 | 0 | 99.2 | 86 | 100 | 0 | 11 | 96.4 | 85 | 98.2 | 97.8 | 9 |
| Cl.Cl.NCC(NCc1ccc(-c2ccnc3[nH]ccc23)s1)c1ccccc1 (stereo not shown) [GSK1321565] | 56 | 97.1 | 97.8 | 0 | 94.2 | 86 | 9 | 0 | 2 | 49 | 100 | 44 | 98.4 | 2 | 0 | 47 | 0 | 100 | 99.4 | 60 |
| Cc1ccc(F)c(C(=O)Nc2cccc(-c3nn4ccccc4c3-c3ccnc(Nc4cccc(F)c4)n3)c2)c1F [GSK361061] | 32 | 18 | 0 | 0 | 12 | 15 | 0 | 17 | 87 | 96.3 | 23 | 26 | 5 | 2 | 61 | 4 | 0 | 0 | 3 | 21 |
| Oc1cc(Nc2ccnc3cc(I)ccc23)ccc1F [GW552771] | 40 | 0 | 0 | 0 | 0 | 18 | 25 | 69 | 49 | 85 | 25 | 29 | 0 | 0 | 50 | 0 | 0 | 30 | 27 | 0 |
| Cn1cc(-c2ccc3c(c2)CCN3C(=O)Cc2cccc(F)c2)c2c(N)ncnc21 [GSK2603358] | 2 | 0 | 4 | 1 | 14 | 44 | 0 | 8 | 9 | 47 | 7 | 0 | 0 | 99.7 | 34 | 5 | 62 | 9 | 64 | 21 |
| COc1cc(Nc2nccc(N3CCC(NC(=O)c4cc5ccccc5s4)C3)n2)cc(OC)c1OC (stereo not shown) [GSK1379760] | 0 | 9 | 7 | 8 | 24 | 48 | 0 | 100 | 15 | 21 | 76 | 14 | 53 | 24 | 7 | 0 | 0 | 0 | 14 | 45 |
| CC(=O)N1CCN(c2ccc(Nc3nccc(-c4sc(C(C)C)nc4-c4cccc(NS(=O)(=O)c5cccc(Cl)c5)c4)n3)cn2)CC1 [GSK1660437] | 100 | 25 | 0 | 0 | 5 | 2 | 0 | 10 | 86 | 54 | 19 | 10 | 4 | 0 | 93.2 | 0 | 37 | 0 | 18 | 21 |
| Nc1ncc(-c2cccnc2)c2scc(-c3ccc4c(c3)CCN4C(=O)Cc3ccccc3)c12 [GSK683281] | 18 | 12 | 25 | 5 | 23 | 0 | 35 | 18 | 11 | 21 | 35 | 96.6 | 22 | 100 | 82 | 16 | 20 | 0 | 6 | 27 |
| Clc1ccc(-c2nn3ncccc3c2-c2ccnc(Nc3ccc4c(c3)OCCO4)n2)cc1 [GW829116] | 3 | 0 | 0 | 0 | 0 | 0 | 24 | 0 | 16 | 24 | 0 | 0 | 0 | 0 | 83 | 0 | 0 | 37 | 0 | 0 |
| CN(C)S(=O)(=O)c1cc(-c2ccc3nccc(-c4cccc(S(N)(=O)=O)c4)c3c2)cnc1N [GSK1669921] | 100 | 34 | 76 | 0 | 27 | 0 | 6 | 7 | 9 | 58 | 36 | 23 | 21 | 4 | 8 | 9 | 26 | 0 | 0 | 0 |

— PMC5540273 (PLoS ONE, 2017)
